# This is a sample that favours compounds with a hit; in the whole collection about 0.71% have one here.
# ERG-DNA inh = qHTS for Small Molecule Inhibitors of the ERG Ets/DNA interaction; Transcriptional regulator ERG (Homo sapiens), P11308; fluorescence polarization, His-ERG Ets domain / labelled DNA; Potency, µM (series often up to 76.9 µM), inactives show top-dose FP activity, negative = inhibition, actives largely listed as inhibitors; actives 0.028% (n = 370,000); AID 624246, 2012; active = well fitted inhibition curve with a large enough effect in the polarisation, with a control signal flat; inconclusive = small, poorly fitted or top-dose-only effect, or effect the other way, or a change in a side signal; inactive = no such curve, though single readings can be large or run the other way; the % refers to the polarisation;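 note: polarization taken with two DNA probes labelled with fluorescein and Texas red; % of control where 0% means no effect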
#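 His-tagged ERG Ets domain (1 uM in the protein solution; 300mM KCl, 50mM Tris-HCl, 1mM EDTA, 1mM DTT, pH 7.5) received compound, then a probe mix of 5 nM fluorescein-DNA and 100nM Texas-615-DNA. Fluorescence polarization was read for both dyes.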
# RECQ1 inh-1 = qHTS Assay for Inhibitors of RecQ-Like Dna Helicase 1 (RECQ1); ATP-dependent DNA helicase Q1 (Homo sapiens), P46063; RECQ1 DNA unwinding, red fluorescence kinetic read; Potency, µM (doses to about 57.3 µM), inactives show at the highest dose activity, negative = inhibition, hits mostly inhibitors; actives 0.54% (n = 240,000);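 note: plate controls were vehicle for no effect and no enzyme for full effect; nearly all actives have a fitted effect of over 30% in size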
# Target sequence (P46063 whole entry, looked up): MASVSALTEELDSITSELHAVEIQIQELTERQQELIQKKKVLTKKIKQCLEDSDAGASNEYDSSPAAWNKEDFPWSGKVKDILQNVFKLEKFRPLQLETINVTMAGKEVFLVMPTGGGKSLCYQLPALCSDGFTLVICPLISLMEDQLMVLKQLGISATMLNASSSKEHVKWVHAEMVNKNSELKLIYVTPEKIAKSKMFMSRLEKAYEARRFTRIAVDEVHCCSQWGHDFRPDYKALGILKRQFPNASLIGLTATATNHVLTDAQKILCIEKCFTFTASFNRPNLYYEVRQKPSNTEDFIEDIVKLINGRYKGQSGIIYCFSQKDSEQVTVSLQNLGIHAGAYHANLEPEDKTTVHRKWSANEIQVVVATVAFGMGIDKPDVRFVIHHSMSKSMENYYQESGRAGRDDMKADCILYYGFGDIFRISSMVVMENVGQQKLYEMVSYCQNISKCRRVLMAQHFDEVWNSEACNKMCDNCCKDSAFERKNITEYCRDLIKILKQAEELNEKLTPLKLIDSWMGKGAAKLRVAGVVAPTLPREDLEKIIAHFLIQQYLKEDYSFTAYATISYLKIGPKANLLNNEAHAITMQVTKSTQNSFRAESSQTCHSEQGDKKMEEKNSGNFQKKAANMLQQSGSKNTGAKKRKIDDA
#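 RECQ1T1 50 nM; forked duplex (20 bp + 30-nt ss tails) 200 nM, ATP 2 mM final; pH 8.0, 2 mM MgCl2, 2.5 ug/ml poly(dI-dC); 15 min compound preincubation; discontinuous kinetic read over 2 h at RT.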
# TRb-SRC2 inh = qHTS for Inhibitors of the Interaction of Thyroid Hormone Receptor and Steroid Receptor Coregulator 2 | Potency, µM (doses to about 106 µM), for inactives: top-dose activity change, negative = inhibition, most hits filed as inhibitors | Thyroid hormone receptor beta (Homo sapiens), P10828 | TRbeta-SRC2 peptide binding, fluorescence polarization; receptor liganded with 1 µM T3 | AID 1469, 2008 | actives 0.065% (n = 280,000);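 note: plate controls were bound peptide for no effect and peptide without receptor for full effect; nearly all actives have a fitted effect of over 50% in size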
#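 Binding of a 20-amino-acid Texas Red SRC2 peptide (20 nM) to TRb ligand-binding domain (0.6 uM) with agonist T3 at 1 uM was followed by fluorescence polarization after a 5 hr room-temperature incubation.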
# TexasRed fluor = Total Fluorescence Counterscreen for Inhibitors of the Interaction of Thyroid Hormone Receptor and Steroid Receptor Coregulator 2. TRb/SRC2 Texas Red total fluorescence interference. actives 0.29% (n = 280,000). Potency, µM (highest dose often 106 µM), for inactives: at the highest dose fluorescence change, negative = quenching; active = well fitted curve in either direction with a large enough effect; inconclusive = small, poorly fitted or top-dose-only effect; note: % is set by controls: 0 for no effect and ±100 for the full control effect
#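 Flags fluorescent or light-absorbing compounds by total fluorescence, S + 2P, at 555 nm excitation and 632 nm emission. Mixture: 20 nM Texas Red SRC2 peptide, 0.6 uM human TRb LBD, 1 uM T3, 5% DMSO; compound exposure 5 h at ambient temperature.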
# RGS12 GoLoco inh = qHTS Assay for Inhibitors of RGS12 GoLoco Motif Activity (Red Fluorophore). Guanine nucleotide-binding protein G(i) subunit alpha-1 (Homo sapiens), P63096. Gai1:RGS12 GoLoco peptide FP, rhodamine, 10 min. Potency, µM (series often up to 61.6 µM), for inactives: at the top dose activity, negative = inhibition, usual class: inhibitors. actives 0.44% (n = 230,000); active = well fitted inhibition curve with a large enough effect, not every such curve was filed as active; inactive = no such curve, though single readings can be large or run the other way; note: % is set by controls: 0 for no effect and ±100 for the full control effect; nearly all actives have a fitted effect of over 30% in size
# BLM inh = qHTS Assay for Inhibitors of Bloom's syndrome helicase (BLM) | RecQ-like DNA helicase BLM (Homo sapiens), P54132 | recombinant BLM DNA unwinding, fluorescence dequenching | Potency, µM (titrated, usually from 56.1 µM), inactives show at the top dose activity change, negative = inhibition, actives largely listed as inhibitors | actives 0.2% (n = 350,000);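 note: plate controls were vehicle for no effect and no enzyme for full effect; nearly all actives have a fitted effect of over 35% in size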
# RECQ1 inh conf = Confirmation qHTS Assay for Inhibitors of RecQ-Like Dna Helicase 1 (RECQ1); shares compounds with RECQ1 inh-1; RECQ1 helicase DNA unwinding, fluorescence; Potency, µM (top dose mostly 229 µM), inactives show at the highest dose activity change, negative = inhibition, hits mostly inhibitors; actives 28% (n = 610); note: % is set by controls: 0 for no effect and ±100 for the full control effect; nearly all actives have a fitted effect of over 45% in size
# RECQ1 ADP FP = Counterscreen for RECQ1 Inhibitors: ADP Fluorescence Polarization Displacement Assay | shares compounds with RECQ1 inh-1 | AID 2711, 2010 | ADP fluorescence polarization displacement counterscreen | actives 27% (n = 530) | Potency, µM (titrated, usually from 228 µM), inactives show at the top dose activity change, negative = inhibition, actives largely listed as inhibitors; note: % is set by controls: 0 for no effect and ±100 for the full control effect; nearly all actives have a fitted effect of over 45% in size
# RECQ1 inh-2 = Confirmation qHTS Assay for Inhibitors of RecQ-Like Dna Helicase 1 (RECQ1) - Round 2 Cherry Picks | shares compounds with RECQ1 inh-1 | recombinant RECQ1 DNA unwinding, red fluorescence | Potency, µM (titrated, usually from 119 µM), for inactives: top-dose activity, negative = inhibition, most hits filed as inhibitors | actives 15% (n = 1,100); note: % is set by controls: 0 for no effect and ±100 for the full control effect; nearly all actives have a fitted effect of over 50% in size
# * hit, by the source's call; i = inactive; ? = inconclusive; nt = no result shown; [ ] = another dose, or the depositor's remark. Unless noted, calls come from the whole dose curve; as a rule, active = well fitted curve in the direction sought with a large enough effect; inconclusive = small, poorly fitted or top-dose-only effect, or another doubt; inactive = no such curve, though single readings can be large; an effect the other way counts as inactive or inconclusive. Potency is the fitted concentration of half-maximal effect.
SMILES,ERG-DNA inh,RECQ1 inh-1,TRb-SRC2 inh,TexasRed fluor,RGS12 GoLoco inh,BLM inh,RECQ1 inh conf,RECQ1 inh-2,others
O=C(NN1C(=O)/C(=C/C=C/c2ccco2)SC1=S)c1ccccc1O,83%,2.5µM*,12%,?,77%,?,13µM*,nt,RECQ1 ADP FP=14µM*
CCOC(=O)c1ccc(NC(=O)CSc2nc(C)cc(=O)[nH]2)cc1,2%,?,-4%,-3%,35%,-20%,nt,?,
Cc1ccc(-c2nc3c(c(=O)[nH]c(=O)n3Cc3ccccc3)n2C)o1,12%,14µM*,-1%,-11%,26%,?,?,?,
O=C(/C=C/c1ccc(O)c(O)c1)OC1C(O)CC(OC(=O)/C=C/c2ccc(O)c(O)c2)(C(=O)O)CC1O (configuration not stated),-9%,-2%,3%,-1%,-29%,6%,6%,nt,RECQ1 ADP FP=-3%
Cc1noc(C)c1-c1cc(NC2CCNCC2)ncn1,nt,-1%,nt,nt,4%,3%,nt,nt,
CC(C)c1ccc(Nc2nc(Nc3ccc(Cl)cc3)nc(N3CCOCC3)n2)cc1,nt,nt,nt,nt,nt,nt,-14%[69.1 µM],nt,
CCN(CC)S(=O)(=O)c1cccc(C(=O)Nc2sc3c(c2C#N)CCC(C)C3)c1 (configuration not stated),-6%,nt,-9%,3%,nt,-2%,nt,nt,
COc1ccc(-n2c(/C=C/c3cc(OC)c(OC)cc3OC)nc3cc4ccccc4cc3c2=O)cc1Cl,1%,nt,4%,-1%,nt,-6%,nt,nt,
O=C1S/C(=C\c2cccs2)C(=O)N1c1ccc(O)cc1,5%,nt,nt,nt,nt,-9%,nt,nt,
COc1ccc(S(=O)(=O)N2CN(Cc3ccco3)c3nc4ccccc4nc32)cc1,3%,35µM*,-22%,19%,24%,-13%,nt,?,
CCC/C=C1/CCCOC(C(=O)NCC2CC2)(C(F)(F)F)C1 (configuration not stated),nt,-5%,-1%,1%,nt,1%,nt,nt,
CS(=O)(=O)N1CCN(c2ccc([N+](=O)[O-])c(NCc3ccc(Cl)cc3)c2)CC1,-6%,32µM*,7%,-2%,-9%,16µM*,nt,?,
Nc1ccc(S(=O)(=O)NCCS(=O)(=O)O)cc1,nt,nt,nt,nt,-1%[14.2 µM],nt,nt,nt,
CC(=O)Nc1nc(CC(C)C)cc(-c2ccccc2)c1C#N,2%,-3%,-6%,-2%,-2%,-2%,nt,nt,
N[C@@H](Cc1ccnnc1)C(=O)O,nt,nt,nt,nt,-3%[14.2 µM],nt,nt,nt,
O=C=NC1CCC(CC2CCC(N=C=O)CC2)CC1 (configuration not stated),nt,nt,6%[201 µM],0%[201 µM],nt,nt,nt,nt,
CCOc1ccc(NS(=O)(=O)c2ccc3[nH]c4c(c3c2)CCCCC4)cc1,-1%,nt,-5%,-2%,nt,-13%,nt,nt,
c1ccc2oc(-c3[nH]ncc3CN3CCC(N4CCSCC4)CC3)cc2c1,5%,i,2%[53 µM],-1%[53 µM],5%,7%,nt,nt,
Cc1n[nH]c(C)c1N1C(=O)c2cccc3c(N4CCCCCC4)ccc(c23)C1=O,?,28µM*,-9%,3%,20µM*,-4%,nt,79µM*,
CN1CCc2nc3sc(C(=O)Nc4c(F)cccc4F)c(N)c3cc2C1,2%,nt,-3%,-1%,nt,-16%,nt,nt,
CCc1ccc(OCC(=O)NCC(c2ccc(OC)cc2)N2CCOCC2)cc1 (configuration not stated),1%,nt,-1%,-11%,nt,-1%,nt,nt,
COc1cccc(Nc2nc(N)c([N+](=O)[O-])c(NCc3ccccc3)n2)c1,-3%,?,5%,-2%,4%,?,nt,50µM*,
CCN(CC)c1ccc(/C=N/OCC(=O)Nc2cccc(C)c2)cc1,-6%,?,22%,0%,140%,-6%,nt,56µM*,
O=[N+]([O-])c1ccc(-c2c(O)c3ccccc3c3nc4ccccc4nc23)cc1,-2%,25µM*,-7%,4%,14%,-13%,9%[114 µM],nt,RECQ1 ADP FP=?
CCCCCCCCCCCCCCCCCCCCCCCCCCCCCC,nt,0%,-15%,?,nt,-6%,nt,nt,
COc1cc([C@@H]2CC(=O)c3c(O)cc(O)cc3O2)ccc1O,nt,1%,-5%,-4%,nt,3%,nt,nt,
CC(C)(Oc1ccc(Cl)cc1)C(=O)NC1=NN(c2ccccc2)C(=O)C1,2%,?,8%,-22%,-2%,-6%,nt,-20%,

# Screens from PubChem BioAssay.
